The whole screen tested about 52,000 compounds, of which about 4,300 (8.3%) were called active. Many of the other results were omitted from the sample, so actives are more common in it than they were. Values without a mark were called inactive. Cut-off read from the data, not from the text of the source: active = survival mostly below about 52% (no sharp cut-off); inactive = mostly above about 56%.
These compounds were tested on DeltatarO mutant (assay: S. aureus survival, RN4220 and DeltatarO strains – OD600, teichoic acid synthesis inhibitors, primary screen (AID 463173)). Details: S. aureus RN4220 wild type/DeltatarO growth, OD600, 18 h, stronger effect = lower value, screened at 18.75 µg/mL (by protocol).
`O=C(c1cccc(C(F)(F)F)c1)C1CCN(C(=O)N2CCOCC2)CC1` gave a survival of 103%.
For `CN(CCCN1C(=O)c2ccccc2C1=O)CCCN1C(=O)c2ccccc2C1=O`, the survival was 93%.
In the case of `COc1ccccc1N1CCN(C(c2ccccc2)c2nnc(-c3ccccc3Cl)o2)CC1` (configuration not stated), the survival is reported as 32% (active).
Work on `Cc1ccc(C)c(NC(=O)c2ccc(CN3CC(=O)N4CCCCC4C3=O)cc2)c1` (configuration not stated) yielded a survival of 54%.
Work on `Cc1ccc(NC(=O)Cn2c(=O)nc(-c3ccccc3F)c3cc(Cl)ccc32)c(Br)c1` yielded a survival of 79%.
`CCCCc1cc(=O)oc2cc(C)c3c(C(C)(C)C)coc3c12` gave a survival of 102%.
With `CCN(Cc1ccccc1)C(=O)CN1C(=O)COc2ccc(S(=O)(=O)N3CCOCC3)cc21` the survival was 98%.
Work on `COc1ccc(-n2c(=O)c3ccccc3n(CC(=O)NCCc3ccccc3)c2=O)c(OC)c1` yielded a survival of 74%.
In the case of `Cc1ccccc1C(=O)Nc1nnc(S(=O)(=O)N2c3ccccc3CC2C)s1` (configuration not stated), the survival is reported as 20% (active).
Compound `O=C(CCC(=O)N1CC2CCCN2c2ccccc21)NCc1ccccc1Cl` (configuration not stated) has a survival of 69%.
Work on `COc1ccc(CNC(=O)CCS(=O)(=O)c2cc3c4c(c2)CCN4C(=O)CC3)cc1OC` yielded a survival of 66%.
Compound `Cc1ccc(-c2nn3c(=O)cc(CN4CCN(C(=O)/C=C/c5ccccc5)CC4)nc3s2)cc1` has a survival of 68%.
With `COc1ccc(NS(=O)(=O)c2ccc(NS(=O)(=O)c3ccc4c(c3)OCCO4)cc2)cc1` the survival was 116%.
In the case of `Oc1cccc(-c2nc(-c3cccs3)c(-c3cccs3)[nH]2)c1`, the survival is reported as 4% (active).
In the case of `COc1ccc(OC)c(NC(=O)c2c(NCc3ccc(C)o3)sc3c2CCC(C)C3)c1` (configuration not stated), the survival is reported as 52% (active).
In the case of `CCOc1ccccc1NC(=O)C1CCN(S(=O)(=O)c2cccs2)CC1`, the survival is reported as 58%.
For `CC1CCc2nc3ncn(Cc4ccccc4C#N)c(=O)c3cc2C1` (configuration not stated), the survival was 81%.
`O=C(CSc1nc(-c2ccc(Cl)cc2)nc2c1Cc1ccccc1O2)N1CCCCC1` showed a survival of 96%.
`CCOC(=O)c1ccc(N2C(=O)c3n[nH]c(C)c3C2c2ccc(C(C)C)cc2)cc1` (configuration not stated) gave a survival of 86%.
In the case of `Cc1ccc(CNC(=O)c2c[nH]n3c(=O)c(Cc4ccc(F)cc4Cl)c(C)nc23)cc1`, the survival is reported as -13% (active).
In the case of `Oc1c(C(c2ccccc2)N2CCC3(CC2)OCCO3)sc2nc(-c3ccco3)nn12` (configuration not stated), the survival is reported as 69%.
`CCC(Cn1nnc2ccccc2c1=O)NC(=O)Nc1ccccc1Cl` (configuration not stated) was tested, and the survival was 85%.
`CC(C)NC(=O)C1CCN(c2nc3ccccc3nc2C(F)(F)F)CC1` showed a survival of 101%.
With `CCc1nnc(NC(=O)c2sc3nc4ccc(OC)cc4cc3c2N)s1` the survival was 77%.
`COC(=O)C1(C)NC(c2ccccc2C)C2C(=O)N(C)C(=O)C21` (configuration not stated) was tested, and the survival was 54% (active).
Compound `Cc1ccc(-n2nc(C)c(C(=O)NCCCN3CCN(c4ccc(F)cc4)CC3)c2-n2cccc2)cc1` has a survival of 92%.
Compound `CCSc1ncc(Cl)c(C(=O)N(Cc2ccccc2)c2ccc(OC)cc2)n1` has a survival of 100%.
In the case of `CC(=O)Nc1ccc(S(=O)(=O)NCc2ccc(C(=O)NCc3ccc(Cl)cc3)cc2)cc1`, the survival is reported as 68%.
For `Cc1nc2ccn(Cc3ccco3)c(=O)c2cc1C(=O)NCc1ccccc1`, the survival was 79%.
With `CC1CCc2c(sc(NC(=O)CCCOc3ccc(C(C)(C)C)cc3)c2C(N)=O)C1` (configuration not stated) the survival was 60%.
Work on `O=S(=O)(c1cccc(S(=O)(=O)N2CCOCC2)c1)N1CCCCCC1` yielded a survival of 91%.
In the case of `CCOC(=O)c1c(C)oc2ncnc(Nc3ccc(OCC)cc3)c12`, the survival is reported as 89%.
With `CCCCOC(=O)c1ccc(NC(=O)Cc2coc3c(C)c(C)ccc23)cc1` the survival was 79%.
Work on `Cc1ccc2oc(=O)c3cc(C(=O)Nc4ccc(C)c(F)c4)sc3c2c1` yielded a survival of 77%.
`CCOC(=O)c1ccc(CN(Cc2ccc(F)cc2)S(=O)(=O)c2ccc(F)c(C(=O)Nc3ccc(Cl)cc3F)c2)cc1` was tested, and the survival was 79%.
In the case of `O=c1c2cnn(-c3ccc(Cl)cc3)c2ncn1Cc1ccc(Cl)cc1Cl`, the survival is reported as 102%.
`CCc1cccc(NC(=O)Cn2nc(-c3cc(C)ccc3C)ccc2=O)c1` was tested, and the survival was 34% (active).
In the case of `Cc1cc2oc(C(=O)N(Cc3ccc(Cl)cc3)Cc3ccco3)c(C)c2cc1Cl`, the survival is reported as 64%.
`O=C(Nc1ccc(O)c(-c2nc3ccccc3o2)c1)c1ccc(-c2cccc(Cl)c2)o1` gave a survival of 49%.
For `COc1ccc(CNC(=O)c2cn(-c3cccc(OC)c3)c(=O)c3ccccc23)cc1`, the survival was 67%.
With `Cc1cc(S(=O)(=O)N2CCCC2)ccc1-n1cnnn1` the survival was 113%.
`COC(=O)c1ccc(NC(=O)CSc2nnc3c4ccccc4n(C(C)C)c3n2)cc1` was tested, and the survival was 52%.
With `CCCN1C(=O)c2[nH]nc(-c3ccccc3O)c2C1c1ccc(OCc2ccccc2)c(OC)c1` (configuration not stated) the survival was 44% (active).
For `Cc1ccc(C(c2sc3nc(-c4ccco4)nn3c2O)N2CCCCC2)cc1` (configuration not stated), the survival was 93%.
`O=C(NC1CCCC1)c1ccc2c(=O)n(Cc3ccccc3)c(SCc3cccc(F)c3)nc2c1` was tested, and the survival was 72%.
`Cc1nc2cc3ccccc3cc2c(=O)[nH]1` was tested, and the survival was 47% (active).
With `CCOC(=O)c1c(-c2ccc(C)cc2)csc1NC(=O)c1cc(=O)c2cc(C)ccc2o1` the survival was 42% (active).
With `COc1ccccc1N1CCN(S(=O)(=O)CCNC(=O)COc2ccccc2F)CC1` the survival was 83%.
`CCCCOC(=O)c1ccc(OC(=O)c2sc3ncn(Cc4ccccc4Cl)c(=O)c3c2C)cc1` gave a survival of 90%.
`Clc1ccc2nc(NCc3ccccc3)c3nncn3c2c1` gave a survival of 96%.
`COc1ccc(OCc2nc3ccccc3n2Cc2ccc(C(C)(C)C)cc2)cc1` was tested, and the survival was -9% (active).
`CCOc1ccc(N(CC)C(=O)c2nn(-c3ccc(OC)cc3)c(=O)c3c2c2ccccc2n3C)cc1` was tested, and the survival was 82%.
Compound `O=C(Nc1cccc(C(F)(F)F)c1)c1cc(-c2ccc(Cl)cc2)on1` has a survival of 77%.
With `COc1ccc(CNCC#N)cc1OC` the survival was 77%.
Work on `Cc1ccccc1CN1c2ccccc2-c2nc(SCC(=O)Nc3cc(F)ccc3F)ncc2S1(=O)=O` yielded a survival of 89%.
`COc1ccc(OCC(=O)Nc2ccc(-c3nc4cc(Cl)ccc4o3)cc2)cc1` showed a survival of 134%.
In the case of `Cc1ccc(Nc2c(-c3cccnc3)nc3ccc(Cl)cn23)cc1`, the survival is reported as 83%.
In the case of `Fc1cc(Br)ccc1Nc1c2c(nc3nc(-c4cccs4)nn13)CCCC2`, the survival is reported as 8% (active).
`CCN(CC)S(=O)(=O)c1nnc(NC(=O)c2ccccc2Cl)s1` showed a survival of 70%.
For `CCOc1ccc(NC(=O)c2oc3ccccc3c2NC(=O)Cc2cccs2)cc1`, the survival was 82%.
For `CCCOc1ccc(CNC(=O)C2CCN(c3nc4ccccc4nc3C(F)(F)F)CC2)cc1`, the survival was 75%.
In the case of `Cn1ncc(C(=O)N2CCN(c3ccccc3F)CC2)c1C1CCN(C(=O)OC(C)(C)C)CC1`, the survival is reported as 71%.
Compound `CCOc1ccc(NC(=O)CC2C(=O)N(c3ccccc3)C(=O)N2Cc2cccc(OC)c2)cc1` (configuration not stated) has a survival of 102%.
`COc1ccc(C(=O)n2nc(N)c3cc4ccc(C)cc4nc32)cc1OC` gave a survival of 94%.
In the case of `CCCn1c(C(=O)OC)cc2c1ccn2C`, the survival is reported as 78%.
For `O=C(CC1(c2ccc(Cl)cc2)C(=O)c2ccccc2C1=O)N1CCOCC1`, the survival was 79%.
For `COc1cccc(-c2cc(C(F)(F)F)nc(NCCc3ccccc3)n2)c1`, the survival was -8% (active).
`CC1=C(C(=O)Nc2ccc(Cl)cc2)C(c2ccccc2C)n2ncc(C(=O)Nc3ccc(C)cc3)c2N1` (configuration not stated) was tested, and the survival was 54%.
`Cc1ccc(NC(=O)C2CCN(S(=O)(=O)c3c(C)noc3C)CC2)cc1C` gave a survival of 91%.
`Cc1ccc(OCc2nc3ccccc3n2CCOc2ccc(Cl)cc2)cc1` was tested, and the survival was 15% (active).
With `CCC(C(=O)Nc1cccc(-c2nc3cccnc3s2)c1C)c1ccccc1` (configuration not stated) the survival was 92%.
For `COc1ccccc1N1CCN(C(=O)c2cn(C)c3ccc(S(=O)(=O)N(C)C4CCCCC4)cc3c2=O)CC1`, the survival was 83%.
In the case of `COc1ccc(C(=O)Nc2nc3c(s2)Cc2cc(OC)ccc2-3)cc1`, the survival is reported as 55%.
For `Cn1nnc2c(NCc3ccc(Cl)cc3)ncnc21`, the survival was 81%.
With `O=C(O)/C=C/C(=O)Nc1nnc(-c2ccccc2F)s1` the survival was 97%.
Work on `CCOCCc1nn2c(=O)cc(COC(=O)COc3ccccc3Cl)nc2s1` yielded a survival of 88%.
In the case of `CCOC(=O)c1cnc2c(C(F)(F)F)cccc2c1Nc1cccc(C(=O)OC)c1`, the survival is reported as 14% (active).
`CCOC(=O)c1ccccc1NC(=O)n1ncc2cc(Cl)ccc21` gave a survival of 85%.
In the case of `CCOc1ccc(Nc2cc(C)nc3nncn23)cc1`, the survival is reported as 60%.
`O=C(Nc1cccnc1)c1cc(-c2ccc(Cl)cc2)on1` gave a survival of 61%.
With `COc1cc(Cl)c(NS(=O)(=O)c2ccc3c(c2)CC(C)N3C(=O)C2CCC2)c(OC)c1` (configuration not stated) the survival was 80%.
`COc1cc(C)ccc1OCCCn1c(-c2ccc(Cl)cc2)nc2ccccc2c1=O` gave a survival of 62%.
For `COc1ccc(C2=NC(C)(C)N(CC(=O)Nc3cccc(C)c3)C2=O)cc1`, the survival was 76%.
For `CCOC(=O)c1cc(-c2ccc(OC)cc2)nn1Cc1ccccc1`, the survival was 66%.
With `COc1cc(OC)c(NC(=O)Nc2nnc(N(C)C3CCCCC3)s2)cc1Cl` the survival was 23% (active).
`COC(=O)CNC(=O)N1CCN(S(=O)(=O)c2ccc3c(ccn3C)c2)CC1` showed a survival of 87%.
`Cc1cccc(OCCn2c(SCC(N)=O)nc3ccccc32)c1` showed a survival of 121%.
Compound `COc1ccc(C)cc1NC(=O)C1CCC(CNS(=O)(=O)c2ccc3c(c2)CCCC(=O)N3)CC1` (configuration not stated) has a survival of 67%.
`Cc1ccc(-n2nnnc2CNC(=O)c2cc(C(F)(F)F)cc(C(F)(F)F)c2)cc1C` was tested, and the survival was 0% (active).
`Cc1ccc(CSc2nc(-c3ccc(C(C)(C)C)cc3)nc3cc(=O)[nH]n23)cc1` showed a survival of 89%.
In the case of `Cc1ccc(CCNC(=O)CN(c2ccc(C(C)C)cc2)S(=O)(=O)c2c(C)nn(C)c2C)cc1`, the survival is reported as 68%.
For `Cc1cccc(-c2nc(CN3CCCC(C(=O)NCCc4ccc(Cl)cc4)C3)c(C)o2)c1` (configuration not stated), the survival was 34% (active).
`CCCC(=O)NCCc1nc2ccccc2n1Cc1c(F)cccc1Cl` showed a survival of 69%.
For `COc1ccccc1C(=O)Nc1nnc(S(=O)(=O)N2CCCCCC2)s1`, the survival was 56% (active).
For `Cc1ccc2sc(N(CCCN(C)C)C(=O)c3ccco3)nc2c1C`, the survival was 128%.
`COCCCNC(=O)c1cc2c(=O)oc3ccc(C)cc3c2s1` was tested, and the survival was 68%.
With `CCOC(=O)C1CCCN(C(=O)c2cc3c(=O)n(C)c4ccccc4c3s2)C1` (configuration not stated) the survival was 44% (active).
